# PubChem BioAssay
# Calls of active or inactive are those of the source. Unless noted, no rule for the calls is given here.
# How the values were obtained:
# [1] = tested on: XIP peptide (Xip251-270) binding; test: small-molecule binders of XIP peptide, primary screen, biochemical, small-molecule microarray, fluorescence 635/667 nm, 0.1 µg/mL protein (AID 1182); conditions: fluorescent protein binding, 635 nm, higher = more signal, called active from +8 up or from −8 down
# [2] = tested on: XIP peptide (Xip251-270); test: small-molecule binders of XIP peptide, primary screen, biochemical, small-molecule microarray, fluorescence 635/667 nm, 0.5 µg/mL protein (AID 1183); conditions: small-molecule microarray binding, fluorescence 635 nm; higher = more signal
# [3] = Plasmodium falciparum growth inhibition, primary screen, strain 3D7, DAPI fluorescence, 100 nL (AID 1184);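 also: parasites grown inside human red blood cells in medium with human serum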; conditions: P. falciparum 3D7 growth, 3 d, higher = more signal
# [4] = target: Homeobox protein Hox-A13 (Mus musculus) (UniProt Q62424); test: inhibitors of HoxA13-DNA binding, primary screen, biochemical, fluorescence polarization, labeled oligonucleotide (AID 1185); conditions: 15 min, higher = more signal, called active from +8 up or from −8 down
# [5] = inhibitors of hydroxyurea-induced Chk1 phosphorylation, primary screen, imaging, HeLa, phospho-Chk1 antibody, percent positive cells (AID 1186); conditions: hydroxyurea-induced phospho-Chk1 immunofluorescence imaging, higher = more signal
# [6] = inhibitors of hydroxyurea-induced Chk1 phosphorylation, primary screen, imaging, HeLa, phospho-Chk1 nuclear intensity (AID 1187); conditions: hydroxyurea-induced phospho-Chk1 immunofluorescence imaging, higher = more signal
# Chain of Homeobox protein Hox-A13 (Mus musculus) (Q62424 whole entry, looked up): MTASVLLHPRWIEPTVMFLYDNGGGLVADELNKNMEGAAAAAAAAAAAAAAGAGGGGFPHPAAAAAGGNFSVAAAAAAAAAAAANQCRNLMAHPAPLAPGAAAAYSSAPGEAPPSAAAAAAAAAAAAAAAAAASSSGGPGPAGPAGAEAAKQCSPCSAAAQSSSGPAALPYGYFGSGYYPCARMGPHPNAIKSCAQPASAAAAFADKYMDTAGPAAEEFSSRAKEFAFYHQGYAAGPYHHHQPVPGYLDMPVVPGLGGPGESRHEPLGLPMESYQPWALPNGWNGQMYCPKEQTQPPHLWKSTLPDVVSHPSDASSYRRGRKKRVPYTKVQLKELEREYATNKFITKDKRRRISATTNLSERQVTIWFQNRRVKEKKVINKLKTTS
SMILES,composite z-score [1],composite z-score [2],z-score [3],z-score [4],z-score [5],z-score [6]
COCCCNC(=O)[C@]1(Cc2ccccc2)N=C(c2ccc(OCCCO)cc2)O[C@@H]1c1ccccc1N=[N+]=[N-],0.829 (inactive),0.576,-2.7,-4.42 (inactive),-1.82 (inactive),-6.65 (inactive)
COc1ccc([Si](C)(C)[C@H]2[C@H](CCO)O[C@@]3(C(=O)N(Cc4cccc(N5CCOC5=O)c4)c4ccccc43)[C@@H]2C)cc1,0.154 (inactive),0.687,-2.79,-4.21 (inactive),-1.12 (inactive),-0.5 (inactive)
CC1C=C(CCCO)C=C(C(=O)OCCS(C)(=O)=O)C(C(=O)OCCS(C)(=O)=O)=CN1Cc1cccc(OC(F)(F)F)c1 (stereo not drawn),0.392 (inactive),-0.0318,-2.67,-7.2 (inactive),-0.0917 (inactive),0.397 (inactive)
C=CCC(OC(C)=O)[C@@H]1[C@@H](N(Cc2ccc(-c3cccc(C(F)(F)F)c3)o2)C(=O)c2cccc3ccccc23)c2cc(OCCCO)ccc2N1C(=O)c1ccc(-c2ccccc2)cc1 (stereo partly drawn),-0.0517 (inactive),-0.131,-3,-2.39 (inactive),-0.403 (inactive),-0.16 (inactive)
COc1cccc(C)c1NC(=O)O[C@H]1[C@H](OC(=O)Nc2ccccc2)[C@H](OC(=O)Nc2ccccc2)[C@@H](OC)O[C@@H]1CO,1.57 (inactive),0.401,-1.51,-5.38 (inactive),-0.0198 (inactive),0.136 (inactive)
CC(C)[Si](C#C[Si](C(C)C)(C(C)C)C(C)C)(O[C@H](C)c1cn(Cc2cccc(Cl)c2)nn1)C(C)C,-0.109 (inactive),-0.0612,0.293,0.702 (inactive),0.0695 (inactive),0.153 (inactive)
COc1ccc([Si](C)(C)[C@@H]2[C@@H](CCO)O[C@]3(C(=O)N(Cc4ccc(N5C(=O)c6ccccc6Oc6ccccc65)cc4)c4ccccc43)[C@H]2C)cc1,0.89 (inactive),0.294,-2.77,-1.06 (inactive),-0.42 (inactive),-0.394 (inactive)
C=CCOC(=O)[C@@H]1[C@H]2C(=O)O[C@H](c3ccccc3)[C@H](c3ccccc3)N2[C@H](c2ccc(OCCOC(=O)[C@H]3C[C@H]4C(=O)N[C@@H](Cc5ccccc5)C(=O)N4[C@H]3c3cccc(OCCO)c3)cc2)[C@@]12C(=O)Nc1ccc(I)cc12,2.12 (inactive),0.813,0.143,6.79 (inactive),-0.173 (inactive),0.0575 (inactive)
